# Experimental data taken from ChEMBL document CHEMBL3988442, “University of Dundee, Small-Polar-MMV Screening Library” (2021).
# For some of these results: Measured potencies and affinities stand elsewhere.
# Experiments:
# Set-up in all cases: scale not given: direction of the effect not stated beside the values
# [1] = target: Protein translocase subunit SecA (Escherichia coli (strain K12)) (UniProt P10408); assay: Assay to Identify E. coli SecA ATPase Inhibitors; assay type: functional; conditions: 30 µM
# [2] = target: T1, Ubiquitin-activating enzyme e1, putative (Leishmania donovani (strain BPK282A1)) (UniProt E9BSI1); assay: Leishmania donovani Ubiquitin Activating Enzyme (LdE1); assay type: functional; conditions: 30 µM
# T1 sequence (whole entry): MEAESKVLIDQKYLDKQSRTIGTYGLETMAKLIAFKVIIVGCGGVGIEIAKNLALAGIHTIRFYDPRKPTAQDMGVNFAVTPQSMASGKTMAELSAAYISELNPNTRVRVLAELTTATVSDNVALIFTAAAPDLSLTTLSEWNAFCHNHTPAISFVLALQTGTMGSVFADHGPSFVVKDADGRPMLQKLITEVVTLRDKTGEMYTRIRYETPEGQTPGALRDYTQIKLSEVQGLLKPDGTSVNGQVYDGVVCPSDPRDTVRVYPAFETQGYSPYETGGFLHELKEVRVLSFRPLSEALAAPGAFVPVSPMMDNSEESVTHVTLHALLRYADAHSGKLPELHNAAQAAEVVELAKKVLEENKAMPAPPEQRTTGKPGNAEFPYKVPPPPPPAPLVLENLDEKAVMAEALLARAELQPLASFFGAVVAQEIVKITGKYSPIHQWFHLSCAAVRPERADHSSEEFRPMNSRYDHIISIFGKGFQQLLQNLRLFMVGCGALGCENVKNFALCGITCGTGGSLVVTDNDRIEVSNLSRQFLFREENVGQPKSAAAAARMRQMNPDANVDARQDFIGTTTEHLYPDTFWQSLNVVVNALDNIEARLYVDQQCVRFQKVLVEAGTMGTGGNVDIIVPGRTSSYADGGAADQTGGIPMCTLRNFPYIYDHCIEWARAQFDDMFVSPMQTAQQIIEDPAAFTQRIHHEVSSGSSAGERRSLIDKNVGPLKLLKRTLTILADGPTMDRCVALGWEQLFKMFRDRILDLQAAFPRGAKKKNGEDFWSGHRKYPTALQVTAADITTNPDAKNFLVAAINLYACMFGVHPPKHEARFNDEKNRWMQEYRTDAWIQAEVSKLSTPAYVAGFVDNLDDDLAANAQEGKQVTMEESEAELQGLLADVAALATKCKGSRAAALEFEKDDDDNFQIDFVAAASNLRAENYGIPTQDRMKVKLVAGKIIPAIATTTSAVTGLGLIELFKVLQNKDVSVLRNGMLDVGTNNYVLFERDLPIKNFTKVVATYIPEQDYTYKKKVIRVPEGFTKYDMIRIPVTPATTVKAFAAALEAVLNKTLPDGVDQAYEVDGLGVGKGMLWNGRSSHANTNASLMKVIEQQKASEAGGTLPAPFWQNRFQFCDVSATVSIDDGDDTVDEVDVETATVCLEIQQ
# [3] = target: T2, Aspartate--tRNA(Asp/Asn) ligase (Mycobacterium tuberculosis (strain ATCC 25618 / H37Rv)) (UniProt P9WFW3); assay: Assay for Asp RNA synthetase-1 from Mycobacterium tuberculosis; assay type: functional; conditions: 30 µM; note: in the data most compounds retested in dose-response had high values
# T2 sequence (whole entry): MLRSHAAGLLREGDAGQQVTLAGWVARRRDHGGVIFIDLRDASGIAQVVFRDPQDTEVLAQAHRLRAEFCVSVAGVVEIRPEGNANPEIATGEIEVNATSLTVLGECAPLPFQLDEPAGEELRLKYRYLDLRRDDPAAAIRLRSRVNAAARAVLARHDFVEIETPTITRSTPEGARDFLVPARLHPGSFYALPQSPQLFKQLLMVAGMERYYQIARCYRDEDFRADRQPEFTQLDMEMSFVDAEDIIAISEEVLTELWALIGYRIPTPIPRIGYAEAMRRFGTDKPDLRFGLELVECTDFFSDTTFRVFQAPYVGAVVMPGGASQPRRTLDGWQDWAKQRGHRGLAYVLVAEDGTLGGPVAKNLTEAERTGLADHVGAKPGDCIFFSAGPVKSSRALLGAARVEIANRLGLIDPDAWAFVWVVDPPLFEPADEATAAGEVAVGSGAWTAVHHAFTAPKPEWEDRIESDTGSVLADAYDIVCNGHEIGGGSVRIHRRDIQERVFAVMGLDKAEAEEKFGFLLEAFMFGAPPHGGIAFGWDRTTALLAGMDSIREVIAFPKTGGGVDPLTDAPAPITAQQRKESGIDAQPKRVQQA
# [4] = target: Sialic acid-binding Ig-like lectin 9 (Homo sapiens) (UniProt Q9Y336); assay: Hs-Siglec9 ALPHAscreen SOP 20170721; conditions: 10 µM
# Trypanosoma cruzi = assay: Trypanosoma cruzi phosphomannomutase and mannose-1-phosphate guanylyltransferase assay; assay type: functional; conditions: 10 µM
# [5] = target: T3, Arginase-2, mitochondrial (Homo sapiens) (UniProt P78540); assay: in vitro enzyme assay to detect the production of urea directly proportional to the activity of Arginase II; assay type: functional; conditions: 33.3 µM; note: in the data most compounds retested in dose-response had high values
# T3 sequence (whole entry): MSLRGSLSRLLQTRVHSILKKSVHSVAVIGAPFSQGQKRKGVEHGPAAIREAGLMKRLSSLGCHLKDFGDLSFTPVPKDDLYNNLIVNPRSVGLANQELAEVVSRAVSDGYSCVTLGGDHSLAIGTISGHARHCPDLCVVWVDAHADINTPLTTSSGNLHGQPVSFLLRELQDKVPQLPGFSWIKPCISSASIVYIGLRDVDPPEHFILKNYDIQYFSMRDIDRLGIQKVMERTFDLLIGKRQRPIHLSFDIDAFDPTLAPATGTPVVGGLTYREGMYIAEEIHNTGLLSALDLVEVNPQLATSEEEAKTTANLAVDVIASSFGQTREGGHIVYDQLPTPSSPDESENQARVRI
# [6] = target: T4, Proteasome subunit beta (Trypanosoma cruzi) (UniProt O96673); assay: Trypanosoma cruzi proteasome chymotrypsin-like activity (TcProtChymo) assay.; note: in the data most compounds retested in dose-response had high values; assay type: functional; conditions: 9.37 µM
# T4 sequence (whole entry): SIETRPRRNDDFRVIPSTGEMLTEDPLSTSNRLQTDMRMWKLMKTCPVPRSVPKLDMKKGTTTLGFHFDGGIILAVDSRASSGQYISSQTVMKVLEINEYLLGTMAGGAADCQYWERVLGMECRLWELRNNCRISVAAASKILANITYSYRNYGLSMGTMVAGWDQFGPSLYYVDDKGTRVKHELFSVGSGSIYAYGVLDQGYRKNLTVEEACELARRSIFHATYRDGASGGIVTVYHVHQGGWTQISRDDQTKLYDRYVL
# Homo sapiens = species: Homo sapiens; assay: To identify inhibition of the IFN signalling (Jak-Stat) pathway via expression of an eGFP reporter gene under the control of an IFN-stimulated response element (ISRE) containing MxA promoter.; assay type: functional; conditions: 30 µM
# [7] = target: Shiga toxin 2 (Escherichia coli O157:H7) (UniProt P09385+P09386); assay: E. coli 0.157:H7 Shiga Toxin SOP - stx2 screening assay; assay type: functional; conditions: 30 µM
# [8] = target: T5, Tyrosyl-tRNA synthetase, putative (Trypanosoma cruzi (strain CL Brener)) (UniProt Q4DSP6); assay: Trypanosoma cruzi tyrosyl tRNA synthetase (TcYRS) _High Tyrosine SOP; assay type: functional; conditions: 30 µM; note: in the data most compounds retested in dose-response had high values
# T5 sequence (whole entry): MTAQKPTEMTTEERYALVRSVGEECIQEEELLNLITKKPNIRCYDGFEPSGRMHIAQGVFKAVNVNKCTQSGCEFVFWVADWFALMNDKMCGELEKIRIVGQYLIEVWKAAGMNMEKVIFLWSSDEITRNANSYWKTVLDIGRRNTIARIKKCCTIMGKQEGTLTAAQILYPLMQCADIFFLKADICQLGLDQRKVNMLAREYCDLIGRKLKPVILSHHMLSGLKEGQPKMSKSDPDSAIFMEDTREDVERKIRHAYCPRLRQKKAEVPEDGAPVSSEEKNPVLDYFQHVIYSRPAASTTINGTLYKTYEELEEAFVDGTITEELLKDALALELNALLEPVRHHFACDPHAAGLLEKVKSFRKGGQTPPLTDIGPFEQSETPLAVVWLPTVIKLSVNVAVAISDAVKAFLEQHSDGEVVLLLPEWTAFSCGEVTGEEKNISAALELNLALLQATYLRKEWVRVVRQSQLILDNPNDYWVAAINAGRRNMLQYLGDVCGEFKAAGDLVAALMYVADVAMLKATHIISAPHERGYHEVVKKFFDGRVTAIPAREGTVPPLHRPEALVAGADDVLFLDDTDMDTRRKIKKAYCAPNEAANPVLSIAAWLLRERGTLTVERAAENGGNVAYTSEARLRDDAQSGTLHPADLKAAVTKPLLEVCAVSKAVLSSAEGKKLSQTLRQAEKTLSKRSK
# [9] = target: T5, Tyrosyl-tRNA synthetase, putative (Trypanosoma cruzi (strain CL Brener)); assay: Trypanosoma cruzi tyrosyl tRNA synthetase (TcYRS) SOP; assay type: functional; conditions: 30 µM
# [10] = target: Chromo domain-containing protein 1 (Saccharomyces cerevisiae (strain ATCC 204508 / S288c) (Baker's yeast)) (UniProt P32657); assay: ScCHD-1 Enzyme Inhibition Assay; assay type: functional; conditions: 30 µM; note: in the data most compounds retested in dose-response had high values
# Sequence of Chromo domain-containing protein 1 (Saccharomyces cerevisiae (strain ATCC 204508 / S288c) (Baker's yeast)) (P32657 whole entry, the tested form may be a part): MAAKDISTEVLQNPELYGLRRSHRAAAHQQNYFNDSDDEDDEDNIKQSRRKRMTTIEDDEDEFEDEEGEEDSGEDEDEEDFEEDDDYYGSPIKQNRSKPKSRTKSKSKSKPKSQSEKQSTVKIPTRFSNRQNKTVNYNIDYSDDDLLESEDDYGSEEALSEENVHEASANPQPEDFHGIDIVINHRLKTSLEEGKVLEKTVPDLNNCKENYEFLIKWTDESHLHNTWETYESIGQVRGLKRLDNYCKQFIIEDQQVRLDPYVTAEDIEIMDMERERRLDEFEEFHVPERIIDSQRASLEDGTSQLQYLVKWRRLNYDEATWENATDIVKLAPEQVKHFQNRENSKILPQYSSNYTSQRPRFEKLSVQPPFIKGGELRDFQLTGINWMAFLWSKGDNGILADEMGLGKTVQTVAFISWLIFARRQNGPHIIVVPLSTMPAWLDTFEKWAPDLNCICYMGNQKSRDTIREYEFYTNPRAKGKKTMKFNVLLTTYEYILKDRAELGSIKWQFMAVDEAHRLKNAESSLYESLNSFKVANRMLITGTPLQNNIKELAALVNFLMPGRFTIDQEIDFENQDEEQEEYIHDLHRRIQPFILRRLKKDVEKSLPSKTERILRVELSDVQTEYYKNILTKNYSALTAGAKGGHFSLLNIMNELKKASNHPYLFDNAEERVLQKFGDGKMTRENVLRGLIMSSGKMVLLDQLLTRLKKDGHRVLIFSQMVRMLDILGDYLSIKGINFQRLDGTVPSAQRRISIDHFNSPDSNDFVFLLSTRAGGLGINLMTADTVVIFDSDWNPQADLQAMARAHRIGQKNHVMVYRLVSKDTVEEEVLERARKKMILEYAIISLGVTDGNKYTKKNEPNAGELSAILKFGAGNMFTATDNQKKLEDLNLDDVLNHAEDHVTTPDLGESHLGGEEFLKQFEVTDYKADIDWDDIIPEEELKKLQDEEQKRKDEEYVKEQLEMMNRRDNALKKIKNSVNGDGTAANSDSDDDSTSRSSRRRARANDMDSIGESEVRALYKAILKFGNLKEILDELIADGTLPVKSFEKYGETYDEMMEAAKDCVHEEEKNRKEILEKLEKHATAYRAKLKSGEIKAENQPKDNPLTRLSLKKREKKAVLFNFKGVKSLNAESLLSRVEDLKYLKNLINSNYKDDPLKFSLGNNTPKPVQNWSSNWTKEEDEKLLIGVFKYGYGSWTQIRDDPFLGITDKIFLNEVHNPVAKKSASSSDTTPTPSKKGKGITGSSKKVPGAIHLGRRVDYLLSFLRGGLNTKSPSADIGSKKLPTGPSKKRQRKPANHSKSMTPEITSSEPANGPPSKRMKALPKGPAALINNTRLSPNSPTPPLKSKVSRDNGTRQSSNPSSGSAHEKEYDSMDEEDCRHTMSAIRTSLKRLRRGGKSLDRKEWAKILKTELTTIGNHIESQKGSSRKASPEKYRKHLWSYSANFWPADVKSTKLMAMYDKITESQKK
# Sequence of Sialic acid-binding Ig-like lectin 9 (Homo sapiens) (Q9Y336 whole entry): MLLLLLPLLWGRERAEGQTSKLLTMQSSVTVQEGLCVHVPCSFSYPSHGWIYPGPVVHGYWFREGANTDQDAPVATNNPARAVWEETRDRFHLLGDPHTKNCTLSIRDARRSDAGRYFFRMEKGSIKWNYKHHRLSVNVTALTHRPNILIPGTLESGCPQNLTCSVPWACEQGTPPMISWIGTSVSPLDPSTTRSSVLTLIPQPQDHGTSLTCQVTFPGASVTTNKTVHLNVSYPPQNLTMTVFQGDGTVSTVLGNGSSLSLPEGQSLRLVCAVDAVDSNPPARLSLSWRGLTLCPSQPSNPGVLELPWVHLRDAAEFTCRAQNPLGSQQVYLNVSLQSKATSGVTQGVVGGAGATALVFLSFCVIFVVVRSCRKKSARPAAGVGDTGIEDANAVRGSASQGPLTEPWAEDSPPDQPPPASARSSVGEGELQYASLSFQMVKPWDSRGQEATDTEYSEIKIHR
# Sequence of Protein translocase subunit SecA (Escherichia coli (strain K12)) (P10408 whole entry): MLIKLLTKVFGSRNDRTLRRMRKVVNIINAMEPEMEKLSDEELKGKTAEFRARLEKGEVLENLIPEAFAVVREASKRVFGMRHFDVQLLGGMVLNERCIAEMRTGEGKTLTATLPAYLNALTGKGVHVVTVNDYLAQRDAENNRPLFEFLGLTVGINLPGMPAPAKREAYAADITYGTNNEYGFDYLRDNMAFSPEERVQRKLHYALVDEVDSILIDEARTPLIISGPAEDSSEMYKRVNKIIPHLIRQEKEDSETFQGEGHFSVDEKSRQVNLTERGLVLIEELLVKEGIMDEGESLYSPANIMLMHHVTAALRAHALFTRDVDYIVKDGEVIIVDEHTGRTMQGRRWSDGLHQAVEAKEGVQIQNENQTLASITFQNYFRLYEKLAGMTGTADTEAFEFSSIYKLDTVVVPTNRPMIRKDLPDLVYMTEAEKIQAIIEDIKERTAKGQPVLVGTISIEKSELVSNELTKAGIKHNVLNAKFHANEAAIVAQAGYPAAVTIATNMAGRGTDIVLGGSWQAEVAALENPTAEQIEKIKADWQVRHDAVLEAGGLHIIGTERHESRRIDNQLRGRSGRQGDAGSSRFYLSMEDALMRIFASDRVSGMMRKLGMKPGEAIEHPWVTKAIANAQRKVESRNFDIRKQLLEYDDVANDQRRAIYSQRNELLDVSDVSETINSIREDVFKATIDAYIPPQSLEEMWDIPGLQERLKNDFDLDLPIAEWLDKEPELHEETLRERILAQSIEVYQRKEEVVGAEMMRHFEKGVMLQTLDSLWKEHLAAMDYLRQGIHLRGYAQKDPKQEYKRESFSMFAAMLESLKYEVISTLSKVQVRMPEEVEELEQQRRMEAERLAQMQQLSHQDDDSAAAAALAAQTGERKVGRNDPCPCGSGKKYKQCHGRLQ
smiles,measurement,setting,value
NC(=O)N1CC2(CCNCC2)c2cc(Cl)ccc21,Percent Effect,[1],0.158%
same,Percent Effect,[2],1.3%
same,Percent Effect,[3],0.933%
same,Percent Effect,[4],-0.465%
same,Percent Effect,Trypanosoma cruzi,-3.38%
same,Percent Effect,[5],4.11%
same,Percent Effect,[6],8.84%
same,Percent Effect,Homo sapiens,10.9%
same,Percent Effect,[7],4.45%
same,Percent Effect,[8],0%
same,Percent Effect,[9],-2.5%
same,Percent Effect,[10],2.33%
Cn1cc(CN2C[C@@H]3[C@@H](C2)OCC(=O)N3Cc2ccncc2)cn1,Percent Effect,[1],-5.79%
same,Percent Effect,[2],3.9%
same,Percent Effect,[3],4.5%
same,Percent Effect,[4],-1.61%
same,Percent Effect,Trypanosoma cruzi,1.07%
same,Percent Effect,[5],0.81%
same,Percent Effect,[6],15.8%
same,Percent Effect,Homo sapiens,8.18%
same,Percent Effect,[7],1.35%
same,Percent Effect,[8],-0.526%
same,Percent Effect,[9],17.9%
same,Percent Effect,[10],0.0412%
CC(=O)N1CCCN(c2nccc(-c3cn(C)nc3C)n2)CC1,Percent Effect,[3],-4.22%
CCSCCC(=O)Nc1ncn(CC(=O)NCc2ccccc2)n1,Percent Effect,[3],-2.33%
Cc1ccc(C(=O)N2Cc3ccccc3C2)cc1N1CCNC1=O,Percent Effect,[3],-0.287%
CCOCCn1nnc(C2(NC(=O)c3ccccc3)CCCC2)n1,Percent Effect,[3],-3.44%
CCC[C@@H]1CN(S(=O)(=O)c2ccc(C)c(F)c2)C[C@H]1N(C)C,Percent Effect,[3],0.149%
CC(O)CN1CCN(C(=O)c2cnn(-c3ccccc3F)c2)CC1 (stereo not drawn),Percent Effect,[3],-2.52%
CN(CCO)Cc1nnc(C2CCN(C(=O)C(C)(C)C)CC2)n1C,Percent Effect,[3],3.14%
COc1ncccc1NC(=O)N1CCC(CNC(C)=O)CC1,Percent Effect,[3],-1.39%
O=C(O)C(c1ccc2c(c1)OCCO2)N1CCCCCC1 (stereo not drawn),Percent Effect,[3],-3.23%
Cc1ccc2ncnc(N3CCOCC3c3c(C)nn(C)c3C)c2c1 (stereo not drawn),Percent Effect,[3],-0.356%
O=C(CC1=CCCCC1)NCCc1csc(N2CCCC2)n1,Percent Effect,[3],2.52%
C[S+]([O-])CCCNC(=O)c1cc(Br)c2c(c1)OCCO2 (stereo not drawn),Percent Effect,[3],-1.74%
Cc1nn(CCn2ccnc2-c2cc3n(n2)CCCNC3)c(C)c1Cl,Percent Effect,[3],-0.0115%
Cc1cnn(C2CN(CC(O)c3ccc4c(c3)OCCO4)C2)c1 (stereo not drawn),Percent Effect,[3],-4.61%
CCC(CO)N(Cc1ccccn1)C(=O)c1ccc2c(c1)CCO2 (stereo not drawn),Percent Effect,[3],-5.37%
CN1CCCC(CNC(=O)N2CCN(Cc3ccon3)CC2)C1 (stereo not drawn),Percent Effect,[3],-6.42%
O=C(O)c1ccn(-c2ccccc2NS(=O)(=O)c2ccccc2)n1,Percent Effect,[3],1.9%
COC1CCN(C(=O)c2c(Cl)c3ccccc3n2C)CC1,Percent Effect,[3],-5.5%
O=C(c1cnn(-c2ccccc2F)c1)N1CCN(CCO)CC1,Percent Effect,[3],-3.94%
CC(C)n1ccnc1C1CCCN(c2ccccn2)C1 (stereo not drawn),Percent Effect,[3],-2.15%
CCc1nc(CCNC(=O)Nc2cc(C(N)=O)sc2C)cs1,Percent Effect,[3],-1.32%
CN(C)CCn1c(=O)oc2ccc(NC(=O)C3CCCO3)cc21 (stereo not drawn),Percent Effect,[3],-2.08%
CSc1cccc(CNC(=O)C2CC(=O)N(CCN(C)C)C2)c1 (stereo not drawn),Percent Effect,[3],2.84%
Cc1nc(C2CCCN2C(=O)CNS(C)(=O)=O)no1 (stereo not drawn),Percent Effect,[3],0.586%
CC(C)Nc1ncc(CN2C[C@@H](CN3CCC(O)CC3)[C@@H](CO)C2)cn1,Percent Effect,[3],-1.99%
Cc1ccc(CNCc2nnc3n2CCCC3C(F)(F)F)o1 (stereo not drawn),Percent Effect,[3],0.425%
Cc1nn(C)cc1C(=O)N1C[C@H]2CC[C@@H]1CN(S(=O)(=O)N(C)C)C2,Percent Effect,[3],1.62%
O=C(c1ccncc1)N1C[C@@H]2CC[C@H](C1)N(C(=O)N1CCOCC1)C2,Percent Effect,[3],2.77%
COCc1nc2n(n1)CCCC2Nc1nc(C2CC2)ns1 (stereo not drawn),Percent Effect,[3],0.0804%
O=S(=O)(Cc1ccccc1F)NCCCN1CCCCC1,Percent Effect,[3],0.172%
CSCc1nc(C(C)(C)NC(=O)OC(C)(C)C)no1,Percent Effect,[3],-0.954%
COc1cccc(S(=O)(=O)CCN2CCCN(C(C)=O)CC2)c1,Percent Effect,[3],-1.55%
COc1ccc(-c2nc(CN3CCOCS3(=O)=O)c(C)o2)cc1,Percent Effect,[3],-1.67%
CCC(C(=O)NCc1ccncc1)N(c1ccc(OC)cc1)S(C)(=O)=O (stereo not drawn),Percent Effect,[3],1.25%
